# Where a chain is given by its changes, count along the chain named.
# Columns and labels:
# Experiment in all cases: yeast three-hybrid, YBZ-1, SC-Leu-His + 0.5 mM 3-AT, 4 days
# Conditions in all cases: tags: N-Gal4 AD-HA kept; label: inside an RPR1-promoter hybrid RNA with tandem MS2 sites; ssRNA
# PUM1 PUF domain R6-SFM = target: T1, PUM1 PUF domain R6-SFM (Homo sapiens, UniProt Q14671 828-1176, N1043S;Y1044F;Q1047M)
# T1 sequence: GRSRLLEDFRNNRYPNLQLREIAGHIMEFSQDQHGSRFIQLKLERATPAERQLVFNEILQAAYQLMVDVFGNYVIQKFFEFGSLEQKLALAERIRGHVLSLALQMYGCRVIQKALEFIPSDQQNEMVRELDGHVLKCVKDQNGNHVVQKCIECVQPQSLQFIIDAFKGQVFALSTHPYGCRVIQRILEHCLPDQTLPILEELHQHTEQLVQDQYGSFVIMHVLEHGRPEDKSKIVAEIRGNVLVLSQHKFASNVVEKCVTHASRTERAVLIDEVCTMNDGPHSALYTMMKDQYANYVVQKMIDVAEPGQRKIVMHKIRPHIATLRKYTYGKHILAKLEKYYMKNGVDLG
# Summary of the method: (§1)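 Matching RNA elements and Pumilio-1 PUF domain libraries, randomized at the three base-contacting residues of every repeat, were co-expressed from a centromeric plasmid in strain YBZ-1 (LexA–MS2 coat fusion, HIS3 reporter). The repeat regions were PCR-amplified and Illumina-sequenced from cells grown four days on SC-Leu (input) or SC-Leu-His + 0.5 mM 3-AT (selection). The interaction score is the log change in variant frequency from input to selection. It is computed in log2, with a pseudocount of 1 for absent variants.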
# PUM1 PUF domain R6-GFS = target: T2, PUM1 PUF domain R6-GFS (Homo sapiens, UniProt Q14671 828-1176, N1043G;Y1044F;Q1047S)
# T2 sequence: T1 sequence with S216G, M220S
# Summary of the method: as §1
# PUM1 PUF domain R7-RVS = PUM1 PUF domain R7-RVS (Homo sapiens, UniProt Q14671 828-1176, S1079R;N1080V;E1083S)
# Summary of the method: as §1
# PUM1 PUF domain R5-RVC = PUM1 PUF domain R5-RVC (Homo sapiens, UniProt Q14671 828-1176, C1007R;R1008V;Q1011C)
# Summary of the method: as §1
# PUM1 PUF domain R5-KQM = PUM1 PUF domain R5-KQM (Homo sapiens, UniProt Q14671 828-1176, C1007K;R1008Q;Q1011M)
# Summary of the method: as §1
# PUM1 PUF domain R5-KGN = PUM1 PUF domain R5-KGN (Homo sapiens, UniProt Q14671 828-1176, C1007K;R1008G;Q1011N)
# Summary of the method: as §1
# PUM1 PUF domain R2-EPW = PUM1 PUF domain R2-EPW (Homo sapiens, UniProt Q14671 828-1176, N899E;Y900P;Q903W)
# Summary of the method: as §1
# PUM1 PUF domain R3-RAW = PUM1 PUF domain R3-RAW (Homo sapiens, UniProt Q14671 828-1176, C935R;R936A;Q939W)
# Summary of the method: as §1
sequence,measurement,setting,value
GGCUAGAACUAGUGGAUCCCCCGGCGCCCGGCGGCUCGAGCCCGGGUAAGUGUAAAUAGUCUGCAUGCCGCCGGGCGCCAUGCCUGCAGGUCGACUCUAGAAAACAUG,binding signal,PUM1 PUF domain R6-SFM,2.95 log2 enrichment (interaction score)
same,binding signal,PUM1 PUF domain R6-GFS,2.76 log2 enrichment (interaction score)
GGCUAGAACUAGUGGAUCCCCCGGCGCCCGGCGGCUCGAGCCCGGGUAAGUUUAAAUAGUCUGCAUGCCGCCGGGCGCCAUGCCUGCAGGUCGACUCUAGAAAACAUG,binding signal,PUM1 PUF domain R7-RVS,3.16 log2 enrichment (interaction score)
GGCUAGAACUAGUGGAUCCCCCGGCGCCCGGCGGCUCGAGCCCGGGUAAGUGUCAAUAGUCUGCAUGCCGCCGGGCGCCAUGCCUGCAGGUCGACUCUAGAAAACAUG,binding signal,PUM1 PUF domain R5-RVC,2.54 log2 enrichment (interaction score)
GGCUAGAACUAGUGGAUCCCCCGGCGCCCGGCGGCUCGAGCCCGGGUAAGUGUUAAUAGUCUGCAUGCCGCCGGGCGCCAUGCCUGCAGGUCGACUCUAGAAAACAUG,binding signal,PUM1 PUF domain R5-KQM,4.71 log2 enrichment (interaction score)
same,binding signal,PUM1 PUF domain R5-KGN,3.75 log2 enrichment (interaction score)
GGCUAGAACUAGUGGAUCCCCCGGCGCCCGGCGGCUCGAGCCCGGGUAAGUGUAAAGAGUCUGCAUGCCGCCGGGCGCCAUGCCUGCAGGUCGACUCUAGAAAACAUG,binding signal,PUM1 PUF domain R2-EPW,3.25 log2 enrichment (interaction score)
GGCUAGAACUAGUGGAUCCCCCGGCGCCCGGCGGCUCGAGCCCGGGUAAGUGUAAUUAGUCUGCAUGCCGCCGGGCGCCAUGCCUGCAGGUCGACUCUAGAAAACAUG,binding signal,PUM1 PUF domain R3-RAW,4.11 log2 enrichment (interaction score)
GGCUAGAACUAGUGGAUCCCCCGGCGCCCGGCGGCUCGAGCCCGGGUAAGUGUAAGUAGUCUGCAUGCCGCCGGGCGCCAUGCCUGCAGGUCGACUCUAGAAAACAUG,binding signal,PUM1 PUF domain R3-RAW,1.15 log2 enrichment (interaction score)
